Measurements as given in article PMC5540273 (PLoS ONE, 2017).

Tests used:
Settings in all cases: concentration: 1 μM,replicates: in singlicate; n = 1
[1] = test system: T1, SNARK
T1 construct: gene NUAK2

[2] = test system: SNRK
[3] = test system: SRC
[4] = test system: SRMS
[5] = test system: SRPK1
[6] = test system: SRPK2
[7] = test system: SRPK3
[8] = test system: STK16
[9] = test system: STK33
[10] = test system: STK35
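Also: KINOMEscan kinase panel screen.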

Row | Compound | %Inh [1] [%] | %Inh [2] [%] | %Inh [3] [%] | %Inh [4] [%] | %Inh [5] [%] | %Inh [6] [%] | %Inh [7] [%] | %Inh [8] [%] | %Inh [9] [%] | %Inh [10] [%]
1 | Cc1ccc(Nc2ccnc(Nc3ccc4c(c3)CS(=O)(=O)C4)n2)cc1O.Cl [GW579362] | 52 | 6 | 99.9 | 87 | 99.2 | 18 | 83 | 98.5 | 89 | 22
2 | Cc1ccc2c(-c3ccnc(Nc4ccc(C(F)(F)F)cc4)n3)cnn2n1 [GW819776] | 0 | 0 | 0 | 28 | 14 | 0 | 26 | 48 | 52 | 0
3 | OCCn1cc(-c2cnc3nnn(Cc4ccc5ncccc5c4)c3n2)cn1 | 0 | 0 | 0 | 0 | 0 | 4 | 0 | 0 | 0 | 0
4 | O=c1[nH]cc(-c2ccc(O)cc2)c2sc(-c3ccncc3)cc12 [GSK1033723] | 8 | 0 | 0 | 0 | 21 | 5 | 0 | 22 | 0 | 0
5 | CC(=O)c1c(-c2ccncc2)[nH]c(-c2ccncc2)c1C [GW493036] | 0 | 0 | 0 | 0 | 24 | 16 | 0 | 28 | 0 | 0
6 | Nc1nccc(-c2ccc3c(N)n[nH]c3c2)n1 [GSK1034945] | 35 | 0 | 0 | 0 | 67 | 0 | 55 | 29 | 0 | 0
7 | COc1cccc(OC)c1C(=O)Nc1cccc(-c2nn3ccccc3c2-c2ccnc(Nc3cccc(F)c3)n2)c1 [GSK361065] | 91.2 | 0 | 21 | 0 | 28 | 0 | 4 | 29 | 26 | 0
8 | CCOC(=O)N1CCC(n2cnc(-c3ccc(F)cc3)c2-c2ccnc(N)n2)CC1 [SB-219952] | 0 | 10 | 0 | 0 | 9 | 0 | 28 | 6 | 0 | 38
9 | Cl.Cl.NC[C@H](CC1CCCCC1)NC(=O)c1ccc(-c2ccnc3[nH]ccc23)s1 [GSK1581428] | 98.3 | 0 | 17 | 0 | 85 | 12 | 91.6 | 54 | 98.4 | 63
10 | Cn1ccc2ncnc(Oc3ccc(NC(=O)Nc4cccc(C(F)(F)F)c4)c(Cl)c3)c21 | 0 | 0 | 7 | 0 | 45 | 0 | 0 | 4 | 60 | 0
11 | CS(=O)(=O)c1cccc(CNc2nc(Nc3ccc4c(c3)[C@@H]3C[C@@H]4CNC3=O)ncc2C(F)(F)F)c1 | 97.6 | 0 | 0 | 0 | 91.6 | 0 | 49 | 97.3 | 0 | 0
12 | COc1cc2ncn(-c3cc(OCC4CCCCC4)c(C(N)=O)s3)c2cc1OC [GSK204559] | 15 | 0 | 21 | 0 | 84 | 0 | 31 | 4 | 12 | 30
13 | C[C@@H](Oc1cc(-n2cnc3ccc(-c4ccncc4)cc32)sc1C(N)=O)c1ccccc1Cl [GSK483724] | 51 | 0 | 5 | 0 | 73 | 0 | 25 | 80 | 19 | 0
14 | O=C(Nc1n[nH]c2cc(-c3ccco3)ccc12)C1CC1 [SB-737447] | 11 | 9 | 0 | 3 | 62 | 0 | 66 | 49 | 0 | 0
15 | O=C1NCCc2[nH]c(-c3ccncc3)cc21 | 87 | 12 | 6 | 0 | 0 | 0 | 4 | 33 |  | 68
16 | CCCC(=O)Nc1n[nH]c2ncccc12 [SB-601436] | 0 | 0 | 0 | 4 | 16 | 0 | 10 | 3 | 0 | 0
17 | C[C@@H](Oc1cc(-n2cnc3cc(-c4cnn(C)c4)ccc32)sc1C(N)=O)c1ccccc1Cl [GSK580432] | 98.4 | 0 | 84 | 0 | 98.2 | 42 | 85 | 51 | 0 | 3
